In PubChem BioAssay (NCI):
This is part of a sample that, as a whole, favours compounds with a hit. Of some 83,000 tested, about 20% had one in any assay.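 In brief: 96-well plates, 48 h treatment, single concentration, percent growth endpoint.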 A number with no mark means an inactive call. Calls of active or inactive are those of the source. Rule for the calls: active = growth percent below 10; inactive = the rest.

Tested on: NCI-H23 lung
Assay: NCI-60 one-dose screen, 48 h (100 = growth as untreated, 0 = no growth, -100 = all killed)
Conditions: 10 µM unless noted

Structure (SMILES)	growth
COc1cc(/C=C/C(=O)c2ccc(N3CCN(C)CC3)cc2)ccc1F	84.4%
O=C(Nc1cccc(-c2nc(-c3ccc(NC(=O)c4cccnc4)cc3Cl)no2)c1)Nc1ccc(NC(=O)C2CC2)c(C(F)(F)F)c1	-68.6% (active)
CCNC(=O)Oc1ccc(/C(=C(/C)c2ccc(Cl)cc2)c2ccc(OCCN3CCCC3)cc2)cc1	87.5%
CS(=O)c1nccc(-c2c(-c3ccc(F)c(OCc4ccc(F)cc4)c3)nc3sccn23)n1 (stereo not drawn)	61.6%
CN1CCN(c2ccc(NC(=O)Nc3ccc4c(ccn4-c4cccc(C(N)=O)n4)c3)cc2C(F)(F)F)CC1	72.5%
O=c1oc2ccc(-c3ccc(F)cc3F)cc2c(=O)n1-c1ccc(F)c(F)c1	2.21% (active)
N#Cc1c(NC(=O)c2ccc(F)c(Cl)c2)sc2c1CCC(=O)C2	-7.87% (active)
CC(C)SC1=NC(=C(C(=N1)NC2=ClC=CC=C2)C#N)C3=CC=CC=C3	37.7%
CCOC(=O)c1c(NCC(=O)Nc2cccc(Cl)c2)sc2c1CCCC2	66.5%
COc1ccc([C@H]2[C@H](O)C(=O)N2c2cc(OC)c(OC)c(OC)c2)cc1	12.6%
O=c1[nH]c2cc(Cl)ccc2n1C1CCN(c2ccc3nnc(Cl)n3n2)CC1	91%
O=C1[C@@H]2Cc3c([nH]c4ccccc34)[C@H](c3c(Cl)cccc3Cl)N2C(=O)CN1C1CCN(Cc2ccccc2)CC1	41.7%
CS(=O)(=O)c1ccc2c(c1)c1c(n2Cc2ccc(Cl)cc2)CCCC1	73.5%
O=C(CCCCCCN1CC(=O)N2[C@@H](c3ccc(Cl)c(F)c3)c3[nH]c4ccccc4c3C[C@H]2C1=O)NO	95.3%
O=C(c1ccc(O)cc1)[C@@H]1[C@@H]2CCCN2[C@@]2(C(=O)N(C(=O)c3ccc(F)cc3)c3ccccc32)[C@H]1c1ccc(F)cc1	98.5%
COc1cc(-c2nc(SCc3ccc(C)cc3)[nH]c(=O)c2C#N)ccc1OCc1ccccc1	106%
CN(C)C(=O)c1ccccc1-n1cnc2ccccc2c1=O	99.3%
CCN1C(=O)N(CC)C2SC(N/N=C/c3ccccc3)=NC21 (stereo not drawn)	31.1%
CCOC(=O)Nc1ccc(-c2nc(-c3cccc(O)c3)c(-c3ccnc(Br)c3)[nH]2)cc1	31%

Structure (SMILES)	growth
O=C1c2c(c3c4cc(Br)ccc4[nH]c3c3ccc4ccccc4c23)C(=O)N1CCN1CCCCC1	37.8%
CN(C)CCn1c2ccc(N)cc2c2nc3ccccc3nc21	28.2%
COc1ccc(-c2cc(-c3cccc4ccccc34)n3c(n2)nc2ccccc23)cc1	62.2%
Nc1c(C(=O)c2ccccc2)sc2nc(-c3cnccn3)cc(-c3cccs3)c12	104%
CCOC(=O)c1c(Nc2ccccc2)nn2c(-c3ccc(OC)c(OC)c3)ccnc12	70.8%
O=C(COc1ccc(C2SCC(=O)N2c2ccccc2)cc1)c1ccccc1 (stereo not drawn)	94%
CCn1c2ccc(/C=N/OCCCN(C)C)cc2c2cc(/C=N/OCCCN(C)C)ccc21	-5.99% (active)
N/C(=N\OC(=O)CSc1nc2ccccc2s1)c1ccc2ccccc2c1	95.3%
COc1ccc(-c2nc3cc(Cl)c(Cl)cc3n2CC(=O)N=Nc2c(O)[nH]c3ccc(Br)cc23)cc1	-21.5% (active)
Oc1ccc(-c2nnc(SCc3ccc(O)c4ncccc34)o2)cc1	13.4%
CC1=CC(=O)CC(C)(C)[C@@]1(O)/C=C/C(C)=C\C(=O)O	-29.3% (active)
O=C(N/N=C\c1ccc(Cl)cc1)c1ccc2nc(-c3ccc(Br)cc3)[nH]c2c1	-36% (active)
CS(=O)(=O)c1nccc(-c2c(-c3ccc(F)c(OCc4ccccc4)c3)nc3sccn23)n1	98.4%
C=CCn1c(SCC(=O)Nc2ccc(OC)cc2)nnc1-c1ccc(Cl)cc1	81.1%
CN1C(=O)N(C)C2Nn3c(s/c(=C\c4ccccn4)c3=O)=NC21 (stereo not drawn)	108%
Oc1ccc(-c2nnc(SCc3ccc(O)c4ncccc34)n2-c2ccccc2)cc1	19.3%
Fc1ccccc1/C=C(/C1=NCCN1)n1cnc2ccccc21	96%
COc1cnc2c(c1)C(=O)c1c-2n(CCCn2ccnc2)c(=O)c2cc(OC)c(OC)cc12	-1.32% (active)
CC[C@@](C)(NC(=O)C(C)(C)NC(=O)[C@@H](NC(=O)[C@@H]1CCCN1C(=O)C(C)(C)NC(=O)[C@H](CC(C)C)NC(=O)CNC(=O)C(C)(C)NC(=O)[C@@H](NC(=O)C(C)(C)NC(=O)[C@H](CCC(N)=O)NC(=O)[C@H](C)NC(=O)C(C)(C)NC(=O)[C@H](C)NC(=O)C(C)(C)NC(=O)[C@H](C)NC(=O)C(C)(C)NC(C)=O)C(C)C)C(C)C)C(=O)N[C@@H](CCC(N)=O)C(=O)N[C@@H](CCC(N)=O)C(=O)N[C@H](CO)CC1CCCCC1	16.2% [5 µM]
